Where “and” joins values, the source holds several entries; their conditions need not be identical. Equal values may be shown once. Inconclusive results are not listed. Entries that show only a call come without a potency. A structure can be active in one record and inactive in another. Calls of active or inactive are those of the source. Calls follow the shape of the dose curve; as a rule, active = well fitted curve in the direction sought with a large enough effect; inconclusive = small, poorly fitted or top-dose-only effect, or another doubt; inactive = no such curve, though single readings can be large; an effect the other way counts as inactive or inconclusive.
Tests used:
[1] = target: Rap guanine nucleotide exchange factor 3 (Homo sapiens) (UniProt O95398); assay: Confirmatory qHTS for antagonist of cAMP-regulated guanine nucleotide exchange factor 3 (EPAC1) (AID 1645880); also: nearly all actives have a fitted effect of over 55% in size
Summary of the method: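 Released BODIPY-GDP fluoresces less than Rap1-bound BODIPY-GDP; the signal is followed at 480/540 nm at 5-min intervals over 30 min, after 5 min at room temperature. Reactions contain 100 nM EPAC1, 250 nM RAP1B-BODIPY-GDP and 50 uM GDP; results are normalized to ATA and DMSO.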

[2] = target: Rap guanine nucleotide exchange factor 3 (Homo sapiens) (UniProt O95398); assay: Confirmatory qHTS for agonist of cAMP-regulated guanine nucleotide exchange factor 3 (EPAC1) (AID 1645881);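 also: EPAC1 catalysed release of BODIPY-GDP from Rap1B seen as fluorescence loss; nearly all actives have a fitted effect of over 75% in size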
[3] = target: Rap guanine nucleotide exchange factor 4 (Homo sapiens) (UniProt Q8WZA2); assay: Confirmatory qHTS for agonist of cAMP-regulated guanine nucleotide exchange factor 4 (EPAC2) (AID 1645884);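 also: nucleotide exchange releases bodipy-GDP from Rap1 and this lowers its fluorescence; nearly all actives have a fitted effect of over 65% in size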
[4] = target: Rap guanine nucleotide exchange factor 4 (Homo sapiens) (UniProt Q8WZA2); assay: Confirmatory qHTS for antagonist of cAMP-regulated guanine nucleotide exchange factor 4 (EPAC2) (AID 1645885); also: nearly all actives have a fitted effect of over 25% in size
[5] = target: Catechol O-methyltransferase (Homo sapiens) (UniProt P21964); assay: Confirmatory Screen for Target Class Profiling of Small Molecule Inhibitors of Methyltransferases (AID 1745852); conditions: MTase-Glo luminescence, SAH detection, recombinant enzyme; measured here: COMT max response; stronger effect = lower value
[6] = target: Guanidinoacetate N-methyltransferase (Homo sapiens) (UniProt Q14353); assay: as above; conditions: MTase-Glo luminescence, SAH detection, recombinant enzyme; at 57.3 µM (top of the series)
[7] = target: Nicotinamide N-methyltransferase (Homo sapiens) (UniProt P40261); assay: as above; conditions: MTase-Glo luminescence, SAH detection, recombinant enzyme; measured here: NNMT max response; stronger effect = lower value
[8] = target: Phenylethanolamine N-methyltransferase (Homo sapiens) (UniProt P11086); assay: as above; conditions: MTase-Glo luminescence, SAH detection, recombinant enzyme; measured here: PNMT max response; stronger effect = lower value
[9] = Primary qHTS for inhibitors of nuclear receptor binding SET domain protein 2 (NSD2) in an isogenic RCH-ACV NSD2 p.E1099K mutant (9B) (AID 1645876); also: nearly all actives have a fitted effect of over 70% in size; also: potency is read from the fitted curve at half-maximal effect
[10] = Primary qHTS for inhibitors of nuclear receptor binding SET domain protein 2 (NSD2) in an RCH-ACV wild type WT cells (2C) (AID 1645877); also: nearly all actives have a fitted effect of over 70% in size; also: potency is read from the fitted curve at half-maximal effect

Sequence of Rap guanine nucleotide exchange factor 3 (Homo sapiens) (O95398 whole entry, looked up): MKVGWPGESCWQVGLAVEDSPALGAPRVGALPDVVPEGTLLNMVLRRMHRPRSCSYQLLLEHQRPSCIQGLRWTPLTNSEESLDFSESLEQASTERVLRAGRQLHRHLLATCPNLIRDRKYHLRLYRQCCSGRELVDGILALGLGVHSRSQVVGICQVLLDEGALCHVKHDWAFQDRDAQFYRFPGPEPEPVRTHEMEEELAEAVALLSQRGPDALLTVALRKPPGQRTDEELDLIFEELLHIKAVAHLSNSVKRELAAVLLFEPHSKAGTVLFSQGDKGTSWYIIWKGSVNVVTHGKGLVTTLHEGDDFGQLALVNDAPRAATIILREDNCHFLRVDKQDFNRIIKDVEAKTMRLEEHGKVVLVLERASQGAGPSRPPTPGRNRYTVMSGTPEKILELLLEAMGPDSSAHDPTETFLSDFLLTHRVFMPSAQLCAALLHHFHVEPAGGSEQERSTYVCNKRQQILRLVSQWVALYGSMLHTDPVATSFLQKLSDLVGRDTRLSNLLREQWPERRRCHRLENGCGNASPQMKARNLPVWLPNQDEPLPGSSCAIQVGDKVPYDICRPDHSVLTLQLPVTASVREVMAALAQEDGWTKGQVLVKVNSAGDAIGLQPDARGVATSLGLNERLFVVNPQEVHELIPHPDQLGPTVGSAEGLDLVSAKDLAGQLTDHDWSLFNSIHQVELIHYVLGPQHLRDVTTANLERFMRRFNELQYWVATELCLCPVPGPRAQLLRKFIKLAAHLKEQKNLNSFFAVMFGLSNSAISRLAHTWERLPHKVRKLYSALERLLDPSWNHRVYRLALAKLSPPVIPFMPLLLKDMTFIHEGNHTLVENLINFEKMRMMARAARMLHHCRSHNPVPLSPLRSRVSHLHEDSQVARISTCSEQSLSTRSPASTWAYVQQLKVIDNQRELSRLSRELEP
Sequence of Rap guanine nucleotide exchange factor 4 (Homo sapiens) (Q8WZA2 whole entry, looked up): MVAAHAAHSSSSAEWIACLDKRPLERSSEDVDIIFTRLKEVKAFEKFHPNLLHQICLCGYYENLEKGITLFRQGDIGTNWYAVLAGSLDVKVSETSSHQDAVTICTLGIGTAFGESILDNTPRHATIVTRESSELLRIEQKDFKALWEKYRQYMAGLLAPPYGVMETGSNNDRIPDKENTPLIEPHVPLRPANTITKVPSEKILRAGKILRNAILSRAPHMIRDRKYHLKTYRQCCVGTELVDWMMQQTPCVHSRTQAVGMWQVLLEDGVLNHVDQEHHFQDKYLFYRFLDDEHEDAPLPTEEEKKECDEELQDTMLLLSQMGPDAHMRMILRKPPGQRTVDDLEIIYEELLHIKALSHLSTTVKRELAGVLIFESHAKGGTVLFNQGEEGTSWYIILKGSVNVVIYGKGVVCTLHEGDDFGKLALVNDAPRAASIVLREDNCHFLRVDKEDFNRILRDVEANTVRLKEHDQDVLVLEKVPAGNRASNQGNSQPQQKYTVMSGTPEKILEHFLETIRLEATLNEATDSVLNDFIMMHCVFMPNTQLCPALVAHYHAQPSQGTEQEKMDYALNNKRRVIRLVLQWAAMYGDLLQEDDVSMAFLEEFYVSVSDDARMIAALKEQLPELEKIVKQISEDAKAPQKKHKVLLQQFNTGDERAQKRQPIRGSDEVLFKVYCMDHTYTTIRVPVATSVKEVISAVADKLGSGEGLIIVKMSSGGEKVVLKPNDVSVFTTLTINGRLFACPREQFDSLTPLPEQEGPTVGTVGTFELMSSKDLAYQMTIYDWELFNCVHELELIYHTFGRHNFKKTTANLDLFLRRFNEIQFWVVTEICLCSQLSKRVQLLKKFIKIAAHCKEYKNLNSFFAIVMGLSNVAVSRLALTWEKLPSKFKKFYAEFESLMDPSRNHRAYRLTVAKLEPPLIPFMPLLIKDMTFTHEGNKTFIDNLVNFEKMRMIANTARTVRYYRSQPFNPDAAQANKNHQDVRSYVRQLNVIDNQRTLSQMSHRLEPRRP
Sequence of Phenylethanolamine N-methyltransferase (Homo sapiens) (P11086 whole entry, looked up, the tested form may be a part): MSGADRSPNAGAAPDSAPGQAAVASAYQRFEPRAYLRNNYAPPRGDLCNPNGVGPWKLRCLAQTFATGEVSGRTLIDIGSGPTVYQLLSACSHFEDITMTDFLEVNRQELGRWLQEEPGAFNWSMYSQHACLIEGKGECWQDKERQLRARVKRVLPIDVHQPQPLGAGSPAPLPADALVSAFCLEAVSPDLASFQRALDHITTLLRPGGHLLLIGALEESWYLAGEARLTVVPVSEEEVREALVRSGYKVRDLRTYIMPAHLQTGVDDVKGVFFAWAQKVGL
Sequence of Catechol O-methyltransferase (Homo sapiens) (P21964 whole entry, looked up): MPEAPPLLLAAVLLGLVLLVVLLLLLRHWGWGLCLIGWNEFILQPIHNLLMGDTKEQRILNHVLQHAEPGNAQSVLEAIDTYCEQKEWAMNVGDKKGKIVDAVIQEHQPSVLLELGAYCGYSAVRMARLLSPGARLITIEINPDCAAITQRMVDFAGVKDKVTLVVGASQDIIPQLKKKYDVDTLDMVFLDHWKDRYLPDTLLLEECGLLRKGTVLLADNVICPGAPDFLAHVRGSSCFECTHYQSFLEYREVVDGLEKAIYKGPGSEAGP
Sequence of Nicotinamide N-methyltransferase (Homo sapiens) (P40261 whole entry, looked up): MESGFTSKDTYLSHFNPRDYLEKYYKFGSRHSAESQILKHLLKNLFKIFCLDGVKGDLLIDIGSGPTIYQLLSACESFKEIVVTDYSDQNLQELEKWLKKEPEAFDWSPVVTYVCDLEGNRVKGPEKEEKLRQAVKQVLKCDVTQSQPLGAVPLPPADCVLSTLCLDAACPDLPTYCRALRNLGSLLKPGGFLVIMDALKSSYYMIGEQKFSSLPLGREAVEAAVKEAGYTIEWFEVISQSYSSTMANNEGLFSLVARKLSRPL

COc1cc2c(cc1O)CC[C@@H]1[C@@H]2CC[C@]2(C)[C@@H](O)CC[C@@H]12
Potency [1]: inactive
outcome [2]: inactive
Potency [3]: inactive
Potency [4]: inactive

CC[C@H](C)C(=O)O[C@H]1CCC=C2C=C[C@H](C)[C@H](CC[C@@H]3C[C@@H](O)CC(=O)O3)[C@H]21
activity [5]: -80.2%
activity change, negative = inhibition [6]: -3.09%
activity [7]: -8.02%
activity [8]: -5.04%

CCN(CC)CCNC(=O)COc1ccc(Cl)cc1
Potency [9]: inactive
Potency [10]: inactive

O=C(O)CNC(=O)c1ccccc1
Potency [9]: inactive
Potency [10]: inactive

CC(Cc1ccccc1)(NC(=O)CN)c1ccccc1 (centres undefined)
Potency [9]: inactive
Potency [10]: inactive

CCOC(=O)c1cccc(N)c1
Potency [9]: inactive
Potency [10]: inactive

NC(=O)CC[C@@H]1NC(=O)[C@H](Cc2ccccc2)NC(=O)[C@H](Cc2ccc(O)cc2)NC(=O)CCSSC[C@@H](C(=O)N2CCC[C@H]2C(=O)N[C@@H](CCCN=C(N)N)C(=O)NCC(N)=O)NC(=O)[C@H](CC(N)=O)NC1=O
Potency [9]: inactive
Potency [10]: inactive

CCC(=O)c1c(O)cc(O)cc1O
Potency [9]: inactive
Potency [10]: inactive

CCN(CC)CCOc1ccc(C(O)(Cc2ccc(Cl)cc2)c2ccc(C)cc2)cc1 (centres undefined)
Potency [9]: 5.31 µM (active)
Potency [10]: 2.66 µM (active)

Oc1c(I)cc(I)c2cccnc12
Potency [9]: 2.99 µM (active)
Potency [10]: 2.11 µM (active)

CN=C(NC#N)NCCSCc1csc(N=C(N)N)n1
Potency [9]: inactive
Potency [10]: inactive

O=c1[nH]c(=O)n([C@H]2C[C@H](O)[C@@H](CO)O2)cc1C(F)(F)F
Potency [9]: 596 nM (active) and 1.05 µM (active)
Potency [10]: 106 nM (active) and 662 nM (active)

CN(C)CCOc1ccccc1Cc1ccccc1
Potency [9]: inactive
Potency [10]: inactive

CCCCCC=CCC=CCCCCCCCC(=O)OCC
Potency [9]: 23.7 µM (active)
Potency [10]: 18.8 µM (active)

CCCCCCCCCCCCCCCCCC(=O)OCC(O)CO (centres undefined)
Potency [9]: inactive
Potency [10]: inactive

CCn1cc(C(=O)O)c(=O)c2cnc(N3CCCC3)nc21
activity change, negative = viability loss [9]: 4% [at 9.23 µM] (inactive)
activity change, negative = cell killing [10]: -0.361% [at 9.23 µM] (inactive)

Cc1c(C(N)=O)cc([N+](=O)[O-])cc1[N+](=O)[O-]
Potency [9]: inactive
Potency [10]: inactive

CCCCOc1ccc(C(=O)CCN2CCCCC2)cc1
Potency [9]: 15 µM (active)
Potency [10]: 13.3 µM (active)

CC(=O)CC(c1ccc([N+](=O)[O-])cc1)c1c(O)c2ccccc2oc1=O (centres undefined)
Potency [9]: inactive
Potency [10]: inactive

COCc1c(C(C)C)nc(C(C)C)c(/C=C/[C@@H](O)C[C@@H](O)CC(=O)O)c1-c1ccc(F)cc1
Potency [9]: 0.335 µM (active)
Potency [10]: 0.211 µM (active)

COc1c(C)c2c(c(O)c1C/C=C(\C)CCC(=O)O)C(=O)OC2
Potency [9]: 66.8 nM (active) and 833 nM (active)
Potency [10]: 53.1 nM (active) and 590 nM (active)

Cc1nc2n(c(=O)c1CCN1CCC(c3noc4cc(F)ccc34)CC1)CCC[C@H]2O
Potency [9]: inactive
Potency [10]: inactive

CN(C(=O)CN(CCO)CC(=O)N(C)C(C)(C)Cc1ccccc1)C(C)(C)Cc1ccccc1
Potency [9]: 5.31 µM (active)
Potency [10]: 5.31 µM (active)

COc1c2occc2c(OC)c2c(=O)cc(C)oc12
Potency [9]: inactive
Potency [10]: inactive

NCCc1ccn[nH]1
Potency [9]: inactive
Potency [10]: inactive

C[C@H]1[C@H](NC(=O)/C(=N/OC(C)(C)C(=O)O)c2csc(N)n2)C(=O)N1S(=O)(=O)O (stereo in doubt)
Potency [9]: inactive
Potency [10]: inactive

CCCSS/C(CCO)=C(\C)N(C=O)Cc1cnc(C)nc1N
Potency [9]: 15 µM (active)
Potency [10]: 16.8 µM (active)

OC[C@@H](O)[C@@H](O[C@@H]1O[C@H](CO)[C@H](O)[C@H](O)[C@H]1O)[C@H](O)[C@@H](O)CO
Potency [9]: inactive
Potency [10]: inactive

Nc1ccc(C(=O)Nc2ccccc2N)cc1
Potency [9]: 9.44 µM (active)
Potency [10]: 8.41 µM (active)

COC(=O)CCc1ccc(OCC(O)CNC(C)C)cc1 (centres undefined)
Potency [9]: inactive
Potency [10]: inactive

COc1ccc(OC)c(C(O)CNC(=O)CN)c1 (centres undefined)
Potency [9]: inactive
Potency [10]: inactive

CC(=O)OCC(=O)[C@@]12OC(C)(C)O[C@@H]1C[C@H]1[C@@H]3C[C@H](F)C4=CC(=O)C=C[C@]4(C)[C@@]3(F)[C@@H](O)C[C@@]12C
Potency [9]: inactive
Potency [10]: 0.9 nM (active) and inactive

CC(=O)Nc1c(I)cc(I)c(C(=O)O)c1I
Potency [9]: inactive
Potency [10]: inactive

CCC(C(=O)OCCN(CC)CC)c1ccccc1 (centres undefined)
Potency [9]: inactive
Potency [10]: inactive

NC(CO)(CO)CO
Potency [9]: inactive
Potency [10]: inactive

Cc1cc(=O)n(-c2ccccc2)n1C
Potency [9]: inactive
Potency [10]: inactive

NC[C@H]1O[C@H](O[C@H]2[C@H](O)[C@@H](O[C@H]3O[C@H](CO)[C@@H](O)[C@H](N)[C@H]3O)[C@H](N)C[C@@H]2N)[C@H](N)[C@@H](O)[C@@H]1O
Potency [9]: inactive
Potency [10]: inactive

O=C1[C@H]2CCCC[C@H]2C(=O)N1CCCCN1CCN(c2nsc3ccccc23)CC1
Potency [9]: 21.1 µM (active)
Potency [10]: 23.7 µM (active)

Cc1c(N(C)CS(=O)(=O)O)c(=O)n(-c2ccccc2)n1C
Potency [9]: inactive
Potency [10]: inactive

OCc1ccccc1O
Potency [9]: inactive
Potency [10]: inactive

Source: PubChem BioAssay (NCATS)
